Compound activity as filed in PubChem.
Shown are actives, neighbours in structure and some others; about 4% of the full set was active somewhere.
RecA intein inh: Mtb RecA intein splicing inhibitors, primary screen, biochemical, fluorescence, HTS; Protein RecA (Mycobacterium tuberculosis (strain ATCC 25618 / H37Rv)), P9WHJ3; cell-free RecA intein splicing; inhibition, % (no concentration beside the values); actives 0.75% (n = 290,000); in the data active means inhibition above about 30%; inconclusive means no clear call, values can overlap the other calls
Target sequence (P9WHJ3 whole entry, looked up): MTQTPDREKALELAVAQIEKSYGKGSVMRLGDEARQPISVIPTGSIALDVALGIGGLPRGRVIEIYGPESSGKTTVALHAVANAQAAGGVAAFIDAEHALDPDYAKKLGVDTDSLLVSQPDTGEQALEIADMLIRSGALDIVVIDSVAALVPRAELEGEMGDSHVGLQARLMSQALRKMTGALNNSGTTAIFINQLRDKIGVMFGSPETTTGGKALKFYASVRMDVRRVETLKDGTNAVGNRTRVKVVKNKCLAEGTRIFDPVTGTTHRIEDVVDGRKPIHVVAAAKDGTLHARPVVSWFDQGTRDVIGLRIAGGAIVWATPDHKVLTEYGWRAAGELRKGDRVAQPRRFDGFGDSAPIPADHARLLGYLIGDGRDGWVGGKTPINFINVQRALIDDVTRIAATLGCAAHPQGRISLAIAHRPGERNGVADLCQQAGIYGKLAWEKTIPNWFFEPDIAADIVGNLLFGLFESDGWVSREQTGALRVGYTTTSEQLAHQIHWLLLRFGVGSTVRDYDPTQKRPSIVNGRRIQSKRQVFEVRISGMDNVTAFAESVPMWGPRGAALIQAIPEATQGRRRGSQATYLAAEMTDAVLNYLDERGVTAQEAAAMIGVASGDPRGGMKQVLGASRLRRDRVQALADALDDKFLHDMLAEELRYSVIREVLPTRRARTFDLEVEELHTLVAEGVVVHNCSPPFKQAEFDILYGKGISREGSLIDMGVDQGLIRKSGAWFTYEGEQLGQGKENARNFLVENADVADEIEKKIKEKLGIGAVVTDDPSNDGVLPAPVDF
FBA Mtb inh: Mtb FBA enzyme inhibitors, primary screen, biochemical, fluorescence, strain H37Rv; Fructose-bisphosphate aldolase (Mycobacterium tuberculosis (strain ATCC 25618 / H37Rv)), …; actives 2.3% (n = 360,000); inhibition, % at 1 µM; AID 588726, 2011; purified M. tuberculosis FBA, fluorescence read-out; in the data active means inhibition above about 27%
UGM FP inh: M. tuberculosis UGM enzyme inhibitors, primary screen, biochemical, fluorescence polarization, single point. UDP-galactopyranose mutase (Mycobacterium tuberculosis (strain ATCC 25618 / H37Rv)), …. purified UGM, fluorescence polarization probe displacement. inhibition, % at 10 µM. actives 0.06% (n = 320,000). AID 504406, 2011; in the data active means inhibition above about 10%, passing the limit was not always enough; inconclusive means no clear call, values can overlap the other calls
Rv3671c protease: Rv3671c serine protease inhibitors, primary screen, biochemical, fluorescence polarization, M. tuberculosis H37Rv. P9WHR9. inhibition, % at 5.96 µM. actives 0.048% (n = 320,000). AID 2606, 2010; in the data active means inhibition above about 38%;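 further: extracellular domain of Rv3671c used as enzyme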
GDH-TPI inh: GDH-TPI coupling enzyme inhibitors, primary screen, artefact control for M. tuberculosis FBA inhibitor project, biochemical, absorbance, full deck; GDH-TPI coupled enzyme counterscreen, NADH absorbance; inhibition, % at 4.8 µM; actives 1.2% (n = 360,000); AID 588335, 2011; in the data active means inhibition above about 30%
Mtb bLac sens: beta-lactam sensitization of Mtb H37Rv, H37Rv | M. tuberculosis H37Rv growth with meropenem, percent inhibition | inhibition, % at 25 µM | actives 0.27% (n = 330,000); call rule not given here;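 further: growth measured after seven days incubation then overnight dye step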
Of the large screens only hits and unclear results are named; the others gave an inactive call.

CC(NC(=O)/C(C#N)=C/c1ccc(OCC(=O)O)cc1)c1ccccc1 (stereo unspecified)	GDH-TPI inh 37 (no result: RecA intein inh)
Cc1nc2ccc(C(=O)NCCCn3ccnc3)cn2c1N(C)CC1CCCCC1	none (no result: RecA intein inh, UGM FP inh, Rv3671c protease, Mtb bLac sens)
O=C(Cc1nc2ccccc2[nH]c1=O)c1ccccc1	none (no result: RecA intein inh, UGM FP inh, Rv3671c protease, Mtb bLac sens)
COc1ccc2cc3cc(C(=O)N(C)C4CCCCC4)oc3nc2c1	GDH-TPI inh 38.9
CC1=Nc2ccccc2/C1=C\c1nc(-c2ccc(C(F)(F)F)cc2)oc1O	UGM FP inh 12
CC(C)(C)c1ccc(S(=O)(=O)NC(=O)C2(C)CCN2C(=O)C2(c3ccccc3)CC2)cc1 (stereo unspecified)	none (no result: RecA intein inh, UGM FP inh, Rv3671c protease, Mtb bLac sens)
CN1CCN(C(=O)c2ccc(-c3cnc4cccnn34)cc2)CC1	FBA Mtb inh active (no result: RecA intein inh, UGM FP inh, Rv3671c protease, Mtb bLac sens)
O=S(=O)(Nc1ccc(-n2cnnn2)cc1)c1ccccc1F	none (no result: RecA intein inh)
Nc1ccc(C(=O)N/N=C\C=C\c2cccc([N+](=O)[O-])c2)cc1	GDH-TPI inh 42.6
O=C(NCC1CCCO1)c1ccc2c(c1)N(Cc1ccc(Cl)cc1)CCS2 (stereo unspecified)	FBA Mtb inh 132 (no result: RecA intein inh, UGM FP inh, Rv3671c protease, Mtb bLac sens)
Cc1cccc(NC(=O)c2ccc(S(=O)(=O)N3CCC(C)CC3)cc2)n1	none
COc1cc(CCNC(=O)CCCn2c(=O)c3cccn3c3cccnc32)cc(OC)c1OC	none
O=C(NCC12CC3CC(CC(C3)C1)C2)c1nc2ncccn2n1	none
COC(=O)c1c(C)[nH]c(C(=O)COc2ccc3ccc(=O)oc3c2)c1C	none (no result: RecA intein inh)
O=[N+]([O-])c1ccccc1S(=O)(=O)Nc1cccc(-c2ccc(N3CCOCC3)nn2)c1	none (no result: UGM FP inh)
O=C(CC(SCCO)c1ccc([N+](=O)[O-])cc1)c1ccco1 (stereo unspecified)	GDH-TPI inh 31
COc1ccccc1NC=C1C(=O)OC2(CCCCC2)OC1=O	GDH-TPI inh 33
N#C/C(=C\c1ccc(O)c(Br)c1)C(=O)NCc1ccccc1	none
COc1ccc2nc(SC(C)C(=O)NCC(=O)Nc3ccc(F)c(F)c3F)[nH]c2c1 (stereo unspecified)	none (no result: RecA intein inh, UGM FP inh, Rv3671c protease, Mtb bLac sens)
O=C1C(Cl)=C(N2CCN(Cc3ccccc3)CC2)C(=O)N1c1ccccc1	none
O=C(N/N=C/C=C/c1ccccc1)c1ccncc1	GDH-TPI inh 37.4
Cc1ccc(S(=O)(=O)/N=C/N(C)C)cc1	none (no result: UGM FP inh)
COc1ccccc1CNC(=O)c1c(N)n(CCCN2CCOCC2)c2nc3ccccc3nc12	FBA Mtb inh 82.2 (no result: UGM FP inh, Rv3671c protease, Mtb bLac sens)
CCOc1ccc2c(C)c(C(=O)O)oc2c1OCC	FBA Mtb inh 156
Cc1cc(C(=O)CN2C(=O)C(=O)N(CC(C)C)C2=O)c(C)n1C1CC1	none (no result: RecA intein inh)
Cc1ccc(N(CC(=O)N2CCN(Cc3ccccc3)CC2)S(C)(=O)=O)cc1C	none
CCN(CC)S(=O)(=O)c1ccc2c(c1)c(=O)c(C(=O)NCc1ccco1)cn2C	UGM FP inh 12
COc1ccc(C2CC(=O)C3=C(C2)Nc2ccccc2N(C(=O)CCC(=O)O)C3c2ccc(F)cc2)cc1 (stereo unspecified)	GDH-TPI inh 50.0
C=CCNc1oc(Cc2cccc3ccccc23)nc1C#N	none
O=C(Nc1ccc(F)c(Cl)c1)C1Cc2c(-c3ccc4c(c3)OCO4)ccnc2O1 (stereo unspecified)	none (no result: RecA intein inh, UGM FP inh, Rv3671c protease, Mtb bLac sens)
Cc1nc([N+](=O)[O-])cn1CC(=O)c1ccc(Br)cc1	none
COCCNc1nc(NCc2ccc(NC(C)=O)cc2)c2sc(-c3ccccc3)cc2n1	none (no result: RecA intein inh, UGM FP inh, Rv3671c protease, Mtb bLac sens)
CCCCn1c(-c2cccs2)nc2nc3ccccc3nc21	FBA Mtb inh active
CCCOc1ccc(C2C(C#N)=C(N)Oc3nc[nH]c(=O)c32)cc1OC (stereo unspecified)	none
N#CC1=C(N)SC2(CCCCC2)SC1c1ccccc1 (stereo unspecified)	none
Cn1nnnc1SCc1cn2cccnc2n1	FBA Mtb inh 122
COc1ccc(-c2ccnc3c(C#N)cnn23)cc1	FBA Mtb inh 171
Cc1cc(/C=N/NC(=O)c2cccs2)c(C)n1-c1ccccc1	GDH-TPI inh 33
CC(=O)Nc1nc2n(n1)C(c1ccccc1)C=C(c1ccccc1)N2 (stereo unspecified)	FBA Mtb inh 49.7
CC(=O)Nc1nc2n(n1)C(c1ccc(Cl)cc1)C=C(C)N2 (stereo unspecified)	FBA Mtb inh 119.4
Cc1c(NCc2nc3ccccc3[nH]2)c(=O)n(-c2ccccc2)n1C	GDH-TPI inh 40.0
COc1ccc2nc(N/C(N)=N/C(=S)Nc3c(C)cccc3C)nc(C)c2c1	none
CCOP(=O)(OCC)c1nc(-c2cccc3ccccc23)oc1N1CCOCC1	FBA Mtb inh active
O=C1/C(=C/c2ccccc2)CN(C(=O)CCN2CCOCC2)C/C1=C\c1ccccc1	GDH-TPI inh 37.1 (no result: RecA intein inh, UGM FP inh, Rv3671c protease, Mtb bLac sens)
Cc1ccc([C@H]2N[C@]3(CCCN(Cc4ccccc4)C3=O)[C@H]3C(=O)N(C)C(=O)[C@@H]23)cc1	none (no result: RecA intein inh, UGM FP inh, Rv3671c protease, Mtb bLac sens)
Cc1cc(/C=C(\C#N)C(=O)NCc2ccccc2)c(C)[nH]1	GDH-TPI inh 31 (no result: RecA intein inh, UGM FP inh, Rv3671c protease, Mtb bLac sens)
COc1ccccc1OCC(=O)Nc1ccc(-c2nnc(-c3ccco3)o2)cc1	none
O=c1c2cc(N3CCOCC3)ccc2[nH]c(=S)n1CCCN1CCCCC1	GDH-TPI inh 31, Mtb bLac sens inconclusive
CCN1CCN(c2nc(C)nc3c2sc(=S)n3C)CC1	GDH-TPI inh 35 (no result: RecA intein inh, UGM FP inh, Rv3671c protease, Mtb bLac sens)
O=S(=O)(Nc1ccc(-c2nc3cccnc3s2)cc1)c1ccc(Cl)s1	FBA Mtb inh active, GDH-TPI inh 37.2
Cc1c(C(=O)NCC2CCCO2)oc2ccc3c(c12)C(=O)CC(C)(C)O3 (stereo unspecified)	none
O=[N+]([O-])c1cc(/C=N/NC(=S)Nc2ccccc2Cl)ccc1Cl	GDH-TPI inh 32.9
CN(Cc1ccc(Cl)s1)C(=O)CCl	RecA intein inh 43.0
CN(C)c1ccc(C(=O)Nc2ccc(S(=O)(=O)Nc3nccs3)cc2)cc1	GDH-TPI inh 38.0
CCOC(=O)N1CCC(NC(=O)c2cc(-c3ccc(OC)cc3)nc3ccccc23)CC1	none
C/C(=N\Nc1ncc(Cl)cc1Cl)c1ccc(C#N)cc1	GDH-TPI inh 46
N#CC(C(=O)NC1CC1)c1nc2ccccc2nc1N1CCCC1 (stereo unspecified)	FBA Mtb inh 61
CC(C)CC(C(=O)O)N1C(=O)C2C3C=CC(C2C1=O)C1C(=O)N(C(CC(C)C)C(=O)O)C(=O)C31 (stereo unspecified)	none
O=c1oc2cc(O)ccc2cc1-c1nc2ccccc2o1	FBA Mtb inh active (no result: RecA intein inh, UGM FP inh, Rv3671c protease, GDH-TPI inh, Mtb bLac sens)
COc1cccc2c1cc1c(=O)n(CC(=O)NCCCN3CCCCC3)nc(C)n12	FBA Mtb inh 115.8
COc1ccc(OC)c(NC(=O)COc2cc(O)c3c(c2)OC(C)(C)CC3=O)c1	none (no result: RecA intein inh, UGM FP inh, Rv3671c protease, Mtb bLac sens)
CCOC(=O)c1cc2c(=O)n3ccccc3nc2n(Cc2ccco2)c1=NC(=O)c1cccnc1	FBA Mtb inh 131
